Only a selection was taken, and hits are over-represented in it overall.
ST2 inh = inhibitors of human ST2 (IL1RL1) binding to IL-33, primary screen, biochemical, AlphaLISA; Interleukin-1 receptor-like 1 (Homo sapiens), Q01638; AlphaLISA ST2-Fc/biotin-IL-33 interaction, 1 h; inhibition, % for hits at 17 µM; hit rate 2.3% among 78,000; in the data active = inhibition above about 30%
Target sequence (Q01638 whole entry, looked up): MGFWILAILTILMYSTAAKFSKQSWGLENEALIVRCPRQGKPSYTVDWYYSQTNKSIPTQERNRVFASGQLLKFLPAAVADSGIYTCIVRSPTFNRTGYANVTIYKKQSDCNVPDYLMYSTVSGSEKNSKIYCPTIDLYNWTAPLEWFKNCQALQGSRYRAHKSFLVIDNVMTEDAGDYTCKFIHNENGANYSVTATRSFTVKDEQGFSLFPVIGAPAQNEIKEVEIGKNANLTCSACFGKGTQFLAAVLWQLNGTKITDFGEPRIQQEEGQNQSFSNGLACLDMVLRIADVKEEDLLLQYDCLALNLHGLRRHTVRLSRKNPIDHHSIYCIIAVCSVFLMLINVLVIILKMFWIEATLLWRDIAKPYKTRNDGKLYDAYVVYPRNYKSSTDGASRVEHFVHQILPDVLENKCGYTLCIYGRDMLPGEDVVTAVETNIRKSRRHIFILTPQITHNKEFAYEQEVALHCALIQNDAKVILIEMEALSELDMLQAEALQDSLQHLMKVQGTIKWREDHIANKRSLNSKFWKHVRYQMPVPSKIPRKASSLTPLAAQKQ
Of the large screens only hits and unclear results are named; the others gave an inactive call.

CCN1CCN(CC(=O)NCc2cccnc2Oc2ccccc2F)CC1	none
CCN(CCN1CCCC1)C(=O)c1ccc(-n2cccc2)cc1	none
O=c1oc2ccccc2n1CCOc1ccccc1	none
COc1cc(C(Nc2cc(C)ccn2)c2ccc3cccnc3c2O)ccc1O (stereo not given)	none
COC(=O)C1=C(NC(=O)c2ccc(Cl)cc2)CCS1	none
CCN(CCN(C)C)Cc1cccc(Cl)c1	none
NN(Cc1ccccc1)c1ccccc1	ST2 inh 37%
Cc1ccc(S(=O)(=O)NC[C@H]2O[C@@H](CC(=O)Nc3ccccc3)[C@H](O)[C@@H]2O)cc1	none
CN1CCC(Cn2ccnc2-c2cnc(NCc3ccccc3)nc2)C1 (stereo not given)	none
CCCOc1cccc(C(=O)Nc2ccc(C)cc2[N+](=O)[O-])c1	ST2 inh 32.0%
Cc1ccc(/C=C(/C#N)c2nc(-c3ccc(Cl)c(Cl)c3)cs2)o1	none
O=C(Cn1ccc2ccccc2c1=O)NCC(=O)NC1CCCCCC1	none
Cc1ccc(NC(=O)CC(C)C)c([N+](=O)[O-])c1	none
Cc1ccc(Nc2nc(C3(C)CC4(CC(C)OC4=O)C(=O)O3)cs2)cc1 (stereo not given)	none
CCc1cc2c(=O)c(-c3ccc4c(c3)OCCO4)c(C)oc2cc1OCC(=O)OC	none
C=CCOC(=O)C1=C(C)N=C2SCCC(=O)N2C1c1ccc(C(C)C)cc1 (stereo not given)	none
CCn1cnc2cc(NCc3ccccc3OC)ccc21	none
COc1ccc(C2C(C#N)=C(N)Oc3n[nH]c(-c4ccc(F)cc4)c32)cc1OC (stereo not given)	ST2 inh 31.0%
Cc1ccc(Nc2nc(-c3ccc(F)cc3)cs2)cc1C	none
COc1ccc(NC(=O)CSc2nc3ccc(NC(C)=O)cc3s2)cc1	none
CCOc1ccc(-c2csc(=Nc3ccccc3)n2CCN2CCOCC2)cc1	none
O=[N+]([O-])c1ccc(-c2cn3ccsc3n2)cc1	none
CNC(=O)C(=O)Nc1cccc(Cl)c1	none
Cc1ccc(-n2c(SCC(=O)N3CCC(C)CC3)nc3c(c2=O)SCC3)cc1	none
CCOc1ccc2c(=O)c(-c3ccccc3OC)coc2c1	none
CC(C)C(C(=O)Nc1ccc([N+](=O)[O-])cc1)N1C(=O)c2ccccc2C1=O (stereo not given)	none
CCCCN1C(=O)/C(=c2\sc3nc(-c4ccc(OC)cc4)nn3c2=O)c2ccccc21	none
CC(=O)N1/C(=C/c2ccc(N(C)C)cc2)C(=O)c2ccccc21	ST2 inh 66%
Cc1ccc(S(=O)(=O)N2CCCCC2)cc1	none
Cc1sc2c(c1C)c(=O)n(CCc1ccccc1)c(=O)n2Cc1cccnc1	none
CCOc1ccccc1N1C(=O)CC(Nc2ccc(N3CCOCC3)cc2)C1=O (stereo not given)	ST2 inh 51%
O=C(O)c1cc(-c2cccc3cccnc23)cs1	none
O=C(O)CCC(=O)N1N=C(c2ccccc2)CC1c1ccc(Cl)cc1 (stereo not given)	none
Cc1cc(C(=O)N(C)Cc2noc(CC(C)C)n2)nc(C)n1	none
CC(C)NC[C@H]1O[C@@H](CO)[C@@H](O)[C@H]1N1CCN(c2ncccn2)CC1	none
COc1ccc(C(Nc2ccccn2)c2ccc3ccc(C)nc3c2O)cc1C (stereo not given)	ST2 inh 31%
CC1=NN(c2ccccc2)C(=O)/C1=C\c1ccc(OCc2ccccc2)cc1	ST2 inh 32.0%
CCSc1nnc2c(n1)OC1(Nc3ccccc3-2)C(=O)Nc2ccc(Cl)cc21 (stereo not given)	none
O=C(CN1C(=O)c2cccc([N+](=O)[O-])c2C1=O)Nc1nnc(-c2ccccc2)s1	none
COC(Cn1ccnc1-c1ccc(CO)o1)c1cccs1 (stereo not given)	none
C=CCNC(=O)c1ccc2c(c1)N(Cc1ccc(F)cc1)C(=O)CS2	none
Cc1cc(C)c(C)c(S(=O)(=O)N2CCC(N(C)CCC(C)C)CC2)c1C	none
O=C(NCCCN1CCCC1=O)c1ccc2nc3ccc(Cl)cc3c(=O)n2c1	none
COc1ccc(S(=O)(=O)Nc2ccc(S(=O)(=O)Nc3cc(OC)ccc3OC)cc2)cc1	ST2 inh 49%
CC1=NN(c2ccc(Br)cc2)C(=O)/C1=C\c1ccc(N(C)C)c([N+](=O)[O-])c1	none
O=C(c1cc(-c2ccc(Br)cc2)nc2ccccc12)N1CCOCC1	none
COc1ccc2nc(NC(=O)c3ccc(Cl)s3)sc2c1	none
O=C1CSC(c2cccc(Cl)c2Cl)N1c1ccc(F)cc1 (stereo not given)	none
O=C(Cn1cnc2c(oc3ccccc32)c1=O)N1CCC(Cc2ccccc2)CC1	none
Oc1oc(-c2ccc(Br)cc2)nc1C=Nc1ccc(F)cc1	none
CC1=NN(c2ccccc2)C(=O)/C1=C\c1ccc(N2CCOCC2)cc1	ST2 inh 40.0%
COCCCNc1nc(-c2ccccc2)nc2ccccc12	none
OCCCn1c(-c2ccc(F)cc2)csc1=Nc1ccc(Cl)cc1	ST2 inh 46.0%
CC1=C[C@@H](CNC(=O)c2ccc(C#N)cc2)[C@H](C(C)C)C[C@H]1CC(=O)NCc1cccnc1	none
